Measurements: PubChem BioAssay (NCATS)
“And” between values parts separate entries of the source, which are not always exact repeats. Equal entries are not always repeated. Inconclusive results are not listed. The source made the active and inactive calls. Unless noted, the call rests on the fitted dose curve; in most records, active means well fitted curve in the direction sought with a large enough effect; inconclusive means small, poorly fitted or top-dose-only effect, or another doubt; inactive means no such curve, though single readings can be large; an effect the other way counts as inactive or inconclusive.

Key:
[1] = biological target: Arylsulfatase A (Homo sapiens) (UniProt P15289); test: qHTS screen for enhancers of Arylsulfatase A (ASA1): LOPAC Validation Assay (AID 720538); conditions: outcome: dose series up to 57.5 µM
Method in brief: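 First, ASA-I179S fibroblasts from an MLD patient adhered for 6 hrs. Next, compounds were added for 48h. Then pNCS substrate (0.5mM final) with lysis buffer reacted 14h at room temperature before NaOH stop and fluorescence measurement.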

[2] = qHTS for compounds that reverse cellular toxicity of Amyloid beta (A-beta) peptide in yeast: LOPAC Validation Assay (AID 720559);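 further: plate controls were DMSO for no effect and equimolar ferric chloride plus clioquinol rescue for full effect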
Method in brief: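 Activity is expressed relative to DMSO and an equimolar ferric chloride/clioquinol mix. Compounds were pinned into medium with A-beta-expressing yeast, grown 48 hr at 30 C, then read by absorbance at 600 nm.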

[3] = qHTS for Activators of Parkin Expression: LOPAC Validation Assay (NLuc Reporter) (AID 720572; further: potency means the concentration at half of the fitted maximal effect)
Method in brief: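 Neuronal line stably carrying a FLuc/NLuc coincidence reporter under the Parkin promoter, seeded 24 h, then dosed in 7-point series for 24 h at 37 C. NLuc luminescence read after FLuc; normalized to DMSO and positive control (100%).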

[4] = qHTS for Activators of Parkin Expression: LOPAC Validation Assay (FLuc Reporter) (AID 720573;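 further: 0% = DMSO and 100% = positive control compounds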)
Method in brief: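 A neuronal cell line harbouring FLuc and NLuc reporters behind the Parkin promoter was exposed to compounds for 24 h. Firefly luciferase signal, measured after 10 min with detection reagent, was scaled to DMSO and positive-control wells.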

[5] = biological target: T1, Hexokinase-4 (Homo sapiens) + Glucokinase regulatory protein (Homo sapiens) (UniProt P35557+Q14397); test: qHTS assay for inhibitors of recombinant human GCK-GKRP interaction: Diaphorase-coupled assay (AID 743205)
Method in brief: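 Inhibitors of the GCK–GKRP complex relieve GKRP suppression of GCK, detected through a G6PDH–diaphorase cascade reducing resazurin. Human GST-GCK and FLAG-GKRP are used at 10 nM with 5 mM glucose and 0.4 mM ATP.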

[6] = qHTS Assay for Identifying Gametocytocidal Compounds (AID 743244);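 further: on the % scale 0 is the no-effect control and ±100 the full control effect; actives lower the fluorescent signal which means gametocytes are killed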; conditions: P. falciparum 3D7 stage III-V gametocytes, alamarBlue, 72 h; max response: stronger effect = lower value
Method in brief: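 In this qHTS viability screen, late-stage 3D7 gametocytes are incubated with compound for 72 h, then with alamarBlue for 24 h; reduced resorufin fluorescence marks killing.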

[7] = qHTS profiling for inhibitors of Plasmodium falciparum (3D7) proliferation (AID 743322; call rule not given here;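 further: infected erythrocytes exposed to compound for 72 h before lysis; 100% = DMSO vehicle wells and 0% = 0.29 µM artemisinin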); conditions: P. falciparum 3D7 proliferation; at 28.7 µM (top of the series) unless noted
Method in brief: (§1)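 Erythrocytes infected with P. falciparum (0.3% parasitemia, 2.5% hematocrit) incubated with compounds 72 h at 37 C, 5% CO2. Lysis with saponin/Triton buffer containing SYBR Green I, overnight at room temperature in the dark; DNA fluorescence (485/535 nm) normalised to 0.29 uM artemisinin and DMSO.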

[8] = qHTS profiling for inhibitors of Plasmodium falciparum (DD2) proliferation (AID 743323; call rule not given here); conditions: lower = more inhibition; at 28.7 µM (top of the series) unless noted
Method in brief: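 P. falciparum Dd2-infected erythrocytes (0.3% parasitemia, 2.5% hematocrit) exposed 72 h at 37 C, 5% CO2. Lysis with SYBR Green, overnight at room temperature, fluorescence 485/535 nm; normalized to 0.29 uM artemisinin and DMSO.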

[9] = qHTS profiling of the MIPE4 collection as inhibitors of Plasmodium falciparum (3D7) proliferation (AID 743344; call rule not given here;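 further: scaled between DMSO vehicle wells and 0.29 µM artemisinin as full inhibition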); conditions: P. falciparum 3D7 in erythrocytes, SYBR Green DNA fluorescence, 72 h; at 28.5 µM (top of the series) unless noted
Method in brief: as §1

[10] = qHTS profiling of the MIPE4 collection as inhibitors of Plasmodium falciparum (DD2) proliferation (AID 743345; call rule not given here); conditions: P. falciparum Dd2 in erythrocytes, SYBR Green DNA, 72 h; at 28.5 µM (top of the series) unless noted
Method in brief: as §1

[11] = qHTS profiling of the MIPE4 collection as inhibitors of Plasmodium falciparum (DD2) proliferation (Rep 2) (AID 743346; call rule not given here); conditions: P. falciparum Dd2 in erythrocytes, SYBR Green DNA, 72 h; at 28.5 µM (top of the series) unless noted
Method in brief: as §1

[12] = qHTS profiling of the MIPE4 collection as inhibitors of Plasmodium falciparum (HB3) proliferation (AID 743347; call rule not given here;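 further: plate controls were DMSO vehicle wells for no effect and artemisinin wells for full effect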); conditions: P. falciparum HB3 in erythrocytes, SYBR Green DNA, 72 h; at 28.5 µM (top of the series) unless noted
Method in brief: as §1

[13] = qHTS assay for small molecule agonists of the antioxidant response element (ARE) signaling pathway measured by Nrf2-dependant transcriptional activity (AID 720636; active means well fitted curve in the direction sought with a large enough effect in the repeat runs; an effect the other way counts as inactive or inconclusive;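 further: HepG2 cells with an ARE-driven luciferase reporter; % of control where 0% means no effect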)
Method in brief: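 Nrf2-dependent transcription is measured in ARE-luc HepG2 cells: compound is applied for 16 hr at 37 C after a 6 hr attachment period, and luciferase activity is quantified by luminescence using ONE-Glo.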

[14] = biological target: T1, Hexokinase-4 (Homo sapiens) + Glucokinase regulatory protein (Homo sapiens); test: qHTS assay for inhibitors of recombinant human GCK-GKRP interaction: ADP-Glo assay (AID 743206);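 further: plate controls were DMSO plus enzyme for no effect and no enzyme for full effect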
Method in brief: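 GST-GCK and FLAG-GKRP (15 nM each in the dispensed mix, with 2 uM S6P) react with 0.4 mM ATP and 5 mM glucose (final) in Hepes pH 7.6 for 60 min at room temperature. ADP is measured by ADP-Glo luminescence.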

[15] = qHTS assay for cell viability of HEK293 cells (AID 743288); conditions: ATP luminescence (CellTiter-Glo), 18 h; max response: stronger effect = lower value; further: on the % scale 0 is the no-effect control and ±100 the full control effect; nearly all actives have a fitted effect of over 50% in size
Method in brief: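 The Tox21 protocol used parental HEK293 cells treated for 18 h at 37 C with compounds delivered by pintool; ATP-coupled luminescence after 30 min at room temperature gave viability.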

[16] = qHTS assay for cell viability of the p53RE-bla HCT-116 cell line (AID 743292); further: nearly all actives have a fitted effect of over 55% in size; further: potency means the concentration at half of the fitted maximal effect
Method in brief: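 ATP-based luminescence, 16 h compound exposure at 37 C, p53RE-bla HCT-116 cells at 4,000/well.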

[17] = qHTS assay for small molecule antagonists of the retinoid-related orphan receptor gamma (ROR-gamma) signaling pathway - cell viability counter screen (AID 720652; active means well fitted curve in the direction sought with a large enough effect in the repeat runs; an effect the other way counts as inactive or inconclusive;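 further: CHO reporter cells with doxycycline-induced ROR-gamma expression; compound exposure lasted 16 hr before ATP read; on the % scale 0 is the no-effect control and ±100 the full control effect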)
Method in brief: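 Counter screen in CHO cells carrying TET-inducible ROR-gamma and an ROR response element-luciferase reporter; cells plated 5 hr, compound pinned, doxycycline added, then 16 hr at 37 C. Viability read as intracellular ATP by CellTiter-Glo luminescence.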

[18] = qHTS profiling for inhibitors of Plasmodium falciparum (HB3) proliferation (AID 743324); conditions: Plasmodium falciparum HB3 blood-stage proliferation; at 28.7 µM (top of the series) unless noted;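 further: 100% = DMSO vehicle wells and 0% = artemisinin-treated control wells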
Method in brief: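 P. falciparum HB3 grown in erythrocytes (0.3% parasitemia, 2.5% hematocrit final) with compound for 72 h at 37 C, 5% CO2. Parasite DNA detected by SYBR Green after saponin/triton lysis overnight; normalized to 0.29 uM artemisinin and DMSO.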

[19] = Cell Proliferation Assay Versus the ED40515 IL2 Independent ATL cell lines (AID 1053194; calls by dose curve); conditions: ED40515 IL2-independent ATL cells
Method in brief: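 Log-phase ED40515 cells grown without IL-2, 1000 cells/well in phenol red-free RPMI with 5% FBS, exposed to drugs 48 h at 37C. Viability read as CellTiter-Glo luminescence after 15 min at RT; DMSO and 9.2 uM bortezomib as controls.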

[20] = biological target: T1, Hexokinase-4 (Homo sapiens) + Glucokinase regulatory protein (Homo sapiens); test: qHTS assay for inhibitors of recombinant human GCK-GKRP interaction: HTRF assay (AID 743207);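 further: 0% = DMSO with GCK present and -100% = DMSO wells lacking GCK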
Method in brief: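 Steps: dispense GCK–GKRP complex (5 nM each, GST- and FLAG-tagged) with 2 uM S6P; pin in compounds; add XL665/Eu-cryptate-labelled antibodies; incubate 60 min at room temperature; read time-resolved FRET at 665 and 615 nm.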

T1 sequence (P35557 whole entry, looked up): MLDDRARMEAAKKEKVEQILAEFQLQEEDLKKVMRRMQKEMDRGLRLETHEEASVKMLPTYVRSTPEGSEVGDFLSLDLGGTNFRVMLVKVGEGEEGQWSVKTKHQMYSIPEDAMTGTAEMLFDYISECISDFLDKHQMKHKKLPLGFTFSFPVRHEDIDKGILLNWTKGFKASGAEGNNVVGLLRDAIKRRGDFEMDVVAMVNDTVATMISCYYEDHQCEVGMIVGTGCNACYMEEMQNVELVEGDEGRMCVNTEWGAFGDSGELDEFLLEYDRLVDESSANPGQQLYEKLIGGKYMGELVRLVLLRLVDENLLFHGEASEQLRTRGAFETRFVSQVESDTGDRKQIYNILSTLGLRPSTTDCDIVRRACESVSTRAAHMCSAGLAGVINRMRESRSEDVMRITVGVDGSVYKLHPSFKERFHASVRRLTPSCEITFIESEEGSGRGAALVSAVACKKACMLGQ
T1 sequence (Q14397 whole entry, looked up): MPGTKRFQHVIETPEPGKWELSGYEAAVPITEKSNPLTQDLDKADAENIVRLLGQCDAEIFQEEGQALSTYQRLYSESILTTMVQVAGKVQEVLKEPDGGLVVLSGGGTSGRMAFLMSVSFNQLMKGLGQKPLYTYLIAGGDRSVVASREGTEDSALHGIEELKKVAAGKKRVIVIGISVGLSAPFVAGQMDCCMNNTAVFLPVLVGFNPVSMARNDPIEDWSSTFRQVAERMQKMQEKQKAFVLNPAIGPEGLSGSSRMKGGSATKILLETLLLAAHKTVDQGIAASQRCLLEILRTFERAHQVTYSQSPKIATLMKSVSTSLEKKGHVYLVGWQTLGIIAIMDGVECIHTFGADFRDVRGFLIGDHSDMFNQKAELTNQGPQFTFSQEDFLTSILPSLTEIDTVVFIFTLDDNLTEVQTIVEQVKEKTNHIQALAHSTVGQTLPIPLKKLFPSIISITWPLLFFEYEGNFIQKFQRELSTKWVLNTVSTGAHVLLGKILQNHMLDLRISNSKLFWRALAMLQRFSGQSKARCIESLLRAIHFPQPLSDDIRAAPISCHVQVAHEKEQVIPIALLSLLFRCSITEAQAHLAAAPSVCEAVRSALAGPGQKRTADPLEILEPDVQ
Arylsulfatase A (Homo sapiens), sequence (P15289 whole entry, looked up): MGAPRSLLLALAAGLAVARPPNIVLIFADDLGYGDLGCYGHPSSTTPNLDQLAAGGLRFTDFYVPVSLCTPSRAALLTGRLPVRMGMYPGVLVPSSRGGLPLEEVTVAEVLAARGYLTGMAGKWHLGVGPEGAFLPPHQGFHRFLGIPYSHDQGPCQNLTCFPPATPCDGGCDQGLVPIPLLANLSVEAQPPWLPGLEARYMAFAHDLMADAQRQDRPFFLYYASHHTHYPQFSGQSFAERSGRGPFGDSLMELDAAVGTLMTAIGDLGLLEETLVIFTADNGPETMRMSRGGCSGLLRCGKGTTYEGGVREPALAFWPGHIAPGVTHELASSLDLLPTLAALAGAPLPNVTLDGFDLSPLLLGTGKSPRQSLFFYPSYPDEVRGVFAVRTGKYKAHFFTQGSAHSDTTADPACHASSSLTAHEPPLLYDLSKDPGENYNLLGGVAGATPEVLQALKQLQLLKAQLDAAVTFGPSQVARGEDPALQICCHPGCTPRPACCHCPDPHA

| SMILES | outcome [1] | outcome [2] | Potency [3] | outcome [4] | outcome [5] | max response [6] | remaining parasite growth % (stronger effect = lower value) [7] [%] | activity, percent of control [8] [%] | parasite growth, % of DMSO control [9] [%] | parasite growth remaining, % of DMSO control (lower = more inhibition) [10] [%] | parasite growth, % of control (lower = inhibition) [11] [%] | growth, % of control [12] [%] | outcome [13] | outcome [14] | max response [15] | Potency [16] | outcome [17] | remaining proliferation (% of control), lower = more inhibition [18] [%] | Potency [19] | outcome [20] |
| --- | --- | --- | --- | --- | --- | --- | --- | --- | --- | --- | --- | --- | --- | --- | --- | --- | --- | --- | --- | --- |
| Cc1[nH]c(=O)c(C#N)cc1-c1ccc2nccn2c1 | inactive | inactive | inactive | inactive | inactive | -5.81% (inactive) and 18.1% (inactive) | 105 | 98.1 | 50.3 | 93.1 | 113 | 68.7 |  |  |  |  |  |  |  |  |
| CC(C)(C)NCC(O)c1ccc(O)c(CO)c1 (stereo not drawn) | inactive; inhibitor; fitted 8.4921 uM | inactive | inactive | inactive |  | 0.0655% (inactive) and 23.1% (inactive) |  |  |  |  |  |  |  |  |  |  |  |  |  |  |
| CCn1cc(C(=O)O)c(=O)c2cc(F)c(N3CCNC(C)C3)c(F)c21 (stereo not drawn) | inactive | inactive | inactive | inactive | inactive | 19.5% (inactive) and 11.6% (inactive) and 13.2% (inactive) |  |  | 49.1 | 68.3 | 83.6 | 91.5 |  |  |  |  |  |  |  |  |
| CC(C)NCC(O)COc1ccc(COCCOC(C)C)cc1 (stereo not drawn) | inactive; inhibitor; fitted 0.3793 uM | inactive | inactive | inactive | inactive | 24.7% (inactive) and -10.9% (inactive) and -2.93% (inactive) |  |  | 78.7 | 102 | 98 | 102 |  |  |  |  |  |  |  |  |
| C[C@]12CCC(=O)C=C1CC[C@@H]1[C@@H]2[C@@H](O)C[C@@]2(C)[C@H]1CC[C@]2(O)C(=O)CO | inactive | inactive | inactive | inactive | inactive | 5.84% (inactive) and 30.7% (inactive) |  | 92.4 |  |  |  |  | inactive | inactive | -17.5% (inactive) | inactive |  |  |  |  |
| NC(=O)c1cnccn1 | inactive | inactive | inactive | inactive | inactive | -3.29% (inactive) and 14.5% (inactive) |  |  | 97.3 | 94.9 | 45.3 | 105 | inactive |  | 4.61% (inactive) and 0.671% (inactive) | inactive | inactive |  |  |  |
| CC(=O)Oc1ccccc1C(=O)O | inactive | inactive | inactive | inactive | inactive | -2.57% (inactive) and 13.2% (inactive) |  |  | 93.6 | 90.5 | 90.6 | 94.6 | inactive |  | -2.25% (inactive) and -4.16% (inactive) and -2.23% (inactive) | inactive | inactive |  |  |  |
| Cc1cc2c(F)c(Oc3ncnn4cc(OC[C@@H](C)O)c(C)c34)ccc2[nH]1 |  |  |  |  |  | -5% (inactive) |  | 101 | 46.6 | 93.1 | 54.4 | 76.7 |  |  |  |  |  | 75.1 | 1.05 µM (active) |  |
| N=c1nc(N2CCCCC2)cc(N)n1O | inactive | inactive | inactive | inactive | inactive | 1.66% (inactive) and 5.64% (inactive) |  |  | 6.29 | 33.6 | 7.66 | 3.91 |  |  |  |  |  |  |  | inactive |
| Cc1ccccc1C(OCCN(C)C)c1ccccc1 (stereo not drawn) | inactive | inactive | inactive | inactive | inactive | 21.5% (inactive) and -9.62% (inactive) and 11.5% (inactive) |  |  | 64.6 | 60.2 | 40.2 | 87.3 | inactive | inactive | -14.1% (inactive) |  |  |  |  | inactive |
| O=c1[nH]cnc2[nH]ncc12 | inactive | inactive | inactive | inactive | inactive |  |  |  |  |  |  |  | inactive |  | 10.5% (inactive) | inactive | inactive |  |  |  |
| c1ccc(-c2nn3c(c2-c2ccnc4cc(OCCN5CCOCC5)ccc24)CCC3)nc1 |  |  |  |  |  | -4.63% (inactive) |  | 81.5 | 25.6 | 50.6 | 58.7 | 17.9 |  |  |  |  |  | 50.9 | 26.4 µM (active) |  |
| CC(C)(Sc1ccc(CCN(CCCCC2CCCCC2)C(=O)NC2CCCCC2)cc1)C(=O)O | inactive | inactive | inactive | inactive | inactive | 7.17% (inactive) and -0.948% (inactive) | 98.9 | 100 | 65.2 | 91.6 | 51.8 | 78.8 | inactive | inactive | -6.91% (inactive) | 12.6 µM (active) |  | 92.7 |  | inactive |
| CCN(CC)CCCC(C)Nc1ccnc2cc(Cl)ccc12 (stereo not drawn) | inactive | inactive | inactive | inactive | inactive |  |  | 2.54 | 19.3 | 10.1 | 15.1 | 41.8 |  |  |  |  |  | 0.178 |  |  |
| OC(CCN1CCCCC1)(c1ccccc1)C1CC2C=CC1C2 (stereo not drawn) | inactive | inactive | inactive | inactive | inactive | -9.9% (inactive) |  |  | 38.1 | 75.2 | 44.2 | 35.8 |  |  |  |  |  |  |  |  |
| CCC(C)N(C)C(=O)c1cc2ccccc2c(-c2ccccc2Cl)n1 (stereo not drawn) | inactive | inactive | 20.6 µM (active) | inactive | inactive | 24.9% (inactive) | 86.5 | 80.9 | 39 | 83.4 | 53.7 | 53.6 |  |  |  |  |  | 42 |  |  |
